# Measured values taken from PubChem BioAssay (EPA / NIEHS).
# “And” between values parts separate entries of the source, which are not always exact repeats. Identical values can stand only once. Results filed as inconclusive are left out. The source holds several records for some structures; these can differ, active in one and inactive in another. The source made the active and inactive calls. Rule for the calls: active = hit-call score of the fitted dose curve at least 0.9, where 1 is the maximum; inconclusive = response in the unintended direction; inactive = score below 0.9.
# Biological target: Retinoic acid receptor RXR-alpha (Homo sapiens) (UniProt P19793)
# Sequence (P19793 whole entry, looked up): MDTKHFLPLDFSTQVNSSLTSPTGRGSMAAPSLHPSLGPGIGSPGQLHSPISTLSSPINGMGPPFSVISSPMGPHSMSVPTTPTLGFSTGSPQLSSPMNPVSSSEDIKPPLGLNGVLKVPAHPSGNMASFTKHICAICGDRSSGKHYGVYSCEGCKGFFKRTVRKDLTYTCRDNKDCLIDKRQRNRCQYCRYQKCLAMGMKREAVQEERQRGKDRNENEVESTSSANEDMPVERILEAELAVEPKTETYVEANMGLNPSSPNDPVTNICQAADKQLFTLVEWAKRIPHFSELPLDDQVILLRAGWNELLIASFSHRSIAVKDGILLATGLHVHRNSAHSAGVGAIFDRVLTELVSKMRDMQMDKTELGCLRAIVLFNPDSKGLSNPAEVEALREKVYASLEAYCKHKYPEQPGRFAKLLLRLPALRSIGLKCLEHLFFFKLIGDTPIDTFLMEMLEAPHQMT
# Experiment: OT_NURR1_NURR1RXRa_1440: Odyssey Thera (OT) 24-hour HEK293T Protein Complementation Assay for Nurr1/retinoid X receptor (RXR) (AID 2283386)
# Method: OT_NURR1_NURR1RXRa_1440 is a cell-based assay that uses HEK293T, a human kidney cell line, with measurements taken at 24 hours after chemical dosing in a 384-well plate.OT_NURR1_NURR1RXRa_1440 is one of one assay component(s) measured or calculated from the OT_NURR1_NURR1RXRa_1440 assay. It is designed to make measurements of protein fragment complementation, a form of binding reporter, as detected with fluorescence intensity signals by Protein-fragment Complementation technology.Data from the assay component OT_NURR1_NURR1RXRa_1440 was analyzed into 1 assay endpoint. This assay endpoint, OT_NURR1_NURR1RXRa_1440, was analyzed in the positive analysis fitting direction relative to DMSO as the negative control and baseline of activity. Using a type of binding reporter, measures of receptor for gain-of-signal activity can be used to understand the binding at the pathway-level as they relate to the gene RXRA. Furthermore, this assay endpoint can be referred to as a primary readout, because the performed assay has only produced 1 assay endpoint. To generalize the intended target to other relatable targets, this assay endpoint is annotated to the nuclear receptor intended target family, where the subfamily is non-steroidal.
# Protein-fragment complementation assay, or PCA, is a method for the identification and quantification of protein-protein interactions. In the PCA, the proteins of interest ("bait" and "prey") are each covalently linked to fragments of a third protein (e.g. DHFR, which acts as a "reporter"). Interaction between the bait and the prey proteins brings the fragments of the reporter protein in close proximity to allow them to form a functional reporter protein whose activity can be measured.
Compound,outcome,AC50
Cc1ccc(N)c(N)c1,inactive,
[Cl-].[Cl-].[Hg+2],,11.4 µM (active)
c1ccc(N=Nc2ccccc2)cc1,inactive,
OCCOCCO,inactive,
Clc1ccc(C(c2ccc(Cl)cc2)C(Cl)(Cl)Cl)cc1,inactive,
Oc1ccc2ccc3cccc4ccc1c2c34,inactive,9.46 µM (active)
Cc1ccc(N)cc1,inactive,50 µM (active)
CN(C)c1ccc(C(=O)c2ccc(N(C)C)cc2)cc1,inactive,
Nc1ccc(Cc2ccc(N)cc2)cc1,inactive,
c1ccc(C2CO2)cc1 (stereo not given),inactive,
C[N+](C)(C)CC1CO1 (stereo not given),inactive,
O=[N+]([O-])C(Br)(CO)CO,inactive,
CCN(CC)CCO,inactive,
CC(C)(OOC(C)(C)c1ccccc1)c1ccccc1,,78.3 µM (active) and 78.5 µM (active)
CN(C)C(=O)Nc1ccc(Cl)cc1,inactive,
O=C(O)C1C2CCC(O2)C1C(=O)O (stereo not given),inactive,32 µM (active)
Clc1ccc(Cl)c(Cl)c1,inactive,
C1=Cc2cccc3cccc1c23,inactive,

Compound,outcome,AC50
CCCCCCCCCCCCCN1CC(C)OC(C)C1 (stereo not given),inactive,81.7 µM (active)
COC(=O)Nc1nc2ccccc2[nH]1,inactive,
CCC[CH2][Sn]([Cl])([CH2]CCC)[CH2]CCC,inactive,
CC(C)(C)C(O)(CCc1ccc(Cl)cc1)Cn1cncn1 (stereo not given),inactive,
CCN(CC)N=O,inactive,
COC(=O)c1ccccc1N,inactive,
ClC1=C(Cl)C2(Cl)C3C(Cl)C=CC3C1(Cl)C2(Cl)Cl (stereo not given),inactive,
CS(=O)(=O)NC(=O)c1cc(Oc2ccc(C(F)(F)F)cc2Cl)ccc1[N+](=O)[O-],inactive,
CC(C)(O)c1cnn2c(-c3ccc(F)c(-c4c(F)cccc4C#N)c3)cnc2n1,,86.8 µM (active) and 75.3 µM (active)
OCCCl,inactive,
CCCCCOC(=O)c1ccccc1C(=O)OCCCCC,inactive,
O=P(OCCCl)(OCCCl)OCCCl,inactive,
CN(C)[C@@H]1C(=O)C(C(N)=O)=C(O)[C@@]2(O)C(=O)C3=C(O)c4c(O)cccc4[C@@](C)(O)[C@H]3C[C@@H]12,inactive,
Cc1ccc([N+](=O)[O-])cc1,inactive,
CCCCOC(=O)c1ccccc1C(=O)OCc1ccccc1,inactive,
Clc1ccccc1Cl,inactive,
CCCCC(CC)COC(=O)c1ccc(C(=O)OCC(CC)CCCC)c(C(=O)OCC(CC)CCCC)c1 (stereo not given),inactive,
O=Cc1ccco1,inactive,
